MEKK2mut PB1 HTS – MEK5 binding signal on mutant MEKK2 PB1, primary screen, biochemical, multiplex bead flow cytometry, Alexa488-MEK5. percent response, % at 10 µM. Alexa488-MEK5 binding to MEKK2 mutant. 290,000 compounds, 0.35% hits; in the data active means percent response above about 24%, passing the limit was not always enough
MEKK3 PB1 HTS – modulators of MEKK3-MEK5 PB1 binding, primary screen, biochemical, wildtype MEKK3, multiplex bead flow cytometry, Alexa488-MEK5 | 290,000 compounds, 1.4% hits | binding response (% of control), % at 10 µM | Mitogen-activated protein kinase kinase kinase 3 (Homo sapiens), Q99759 | bead-based flow cytometry, Alexa488-MEK5 binding to MEKK3; actives lie on both sides; 0 = blocked by unlabeled MEK5, 100 = vehicle;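 active means binding response more than 3 SD above or below the average of its plate-row segment, actives on both sides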;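 further: Alexa488 bead fluorescence after subtracting the streptavidin-only scavenger bead signal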
Target sequence (Q99759 whole entry, looked up): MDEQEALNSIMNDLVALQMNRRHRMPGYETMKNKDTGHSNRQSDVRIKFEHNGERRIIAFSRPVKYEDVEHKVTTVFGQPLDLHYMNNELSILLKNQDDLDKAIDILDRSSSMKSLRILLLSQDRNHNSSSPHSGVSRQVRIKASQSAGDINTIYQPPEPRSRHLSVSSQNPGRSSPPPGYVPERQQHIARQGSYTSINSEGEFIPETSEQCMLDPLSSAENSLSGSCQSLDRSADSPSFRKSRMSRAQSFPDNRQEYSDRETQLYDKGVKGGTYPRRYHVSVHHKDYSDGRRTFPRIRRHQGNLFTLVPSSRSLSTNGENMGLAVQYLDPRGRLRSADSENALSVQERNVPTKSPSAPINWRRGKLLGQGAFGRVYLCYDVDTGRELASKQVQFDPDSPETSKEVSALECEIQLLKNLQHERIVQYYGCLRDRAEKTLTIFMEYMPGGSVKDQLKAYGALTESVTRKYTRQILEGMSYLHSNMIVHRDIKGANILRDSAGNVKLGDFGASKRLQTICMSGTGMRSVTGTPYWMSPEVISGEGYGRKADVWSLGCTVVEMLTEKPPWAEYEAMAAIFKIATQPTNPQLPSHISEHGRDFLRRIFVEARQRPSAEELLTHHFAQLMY
MEKK2 WT-MEK5 – modulators of MEK5 binding to wildtype MEKK2, primary screen, biochemical, multiplex bead flow cytometry, Alexa488-MEK5. 290,000 compounds, 1.1% hits. Alexa488-MEK5 binding to MEKK2 WT; actives lie on both sides. Mitogen-activated protein kinase kinase kinase 2 (Homo sapiens), Q9Y2U5. binding response (% of control), % at 10 µM. AID 1531, 2009; in the data active means binding response below about 67% or above about 130%
CHT inh – inhibitors of human choline transporter CHT | CHT-expressing cells, membrane potential dye, choline response; stronger effect = lower value | 310,000 compounds, 0.86% hits | B-score at 10 µM | AID 488975, 2010 | High affinity choline transporter 1 (Homo sapiens), Q9GZV3;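 active means B-score over 3 SD under the library average, and starting fluorescence ratio not unusually high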;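 further: choline stimulus applied at its EC90 after an EC20 pre-addition; B-score computed on integrated fluorescence ratio after choline addition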
CHT allo act – CHT positive allosteric modulators, primary screen, cell-based, membrane potential dye, choline EC20. CHT-expressing cells; stronger effect = higher value; LV-AA mutant CHT in HEK293 cells. High affinity choline transporter 1 (Homo sapiens), Q9GZV3. B-score at 10 µM. 310,000 compounds, 0.49% hits. AID 488977, 2010;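 active means initial fluorescence not abnormally high and integrated response B-score, plate-corrected, over 3 SD above library mean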
SUMO Mot1 rescue – yeast Mot1-301 growth rescue at high temperature, primary screen, SUMOylation pathway inhibitor project, S. cerevisiae, ATP luminescence, 38.5C | growth rescue, % at 18.8 µM | 320,000 compounds, 1% hits | S. cerevisiae Mot1-301 growth rescue; percent above DMSO median, 100 means doubled;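 active means every valid replicate shows activation above 250% relative to neutral control wells; inactive means the rest, any valid replicate at or below 250%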;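 further: OY570 slx delta 5 strain wells were the positive control but not used for scaling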
MEKK2wt confirm – modulators of MEK5 binding to wildtype MEKK2, confirmation, biochemical, single concentration, multiplex bead flow cytometry. AID 1892, 2009. shares compounds with MEKK3 PB1 HTS. 5,900 compounds, 2.4% hits. binding response (% of control), % at 10 µM. Alexa488-MEK5 binding to MEKK2 WT; actives lie on both sides; in the data active means binding response below about 16% or above about 210%; inactive means in between
MEKK2mut-MEK5 – mutant MEKK2 PB1-MEK5 binding signal retest – biochemical, single concentration, multiplex bead flow cytometry, confirmation | percent response, % at 10 µM | AID 1893, 2009 | 5,900 compounds, 2% hits | shares compounds with MEKK3 PB1 HTS | Alexa488-MEK5 binding to MEKK2 mutant; in the data active means percent response mostly above about 71%, no sharp cut-off; inactive means mostly below about 38%;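 further: higher means compound restores mutant binding toward wildtype level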
MEKK3-MEK5 inh – MEKK3 wild-type PB1 binding to MEK5, inhibitors, confirmation, biochemical, bead multiplex flow cytometry, single concentration, wildtype | binding response (% of control), % at 10 µM | Alexa488-MEK5 binding to MEKK3; stronger effect = lower value | AID 1894, 2009 | 5,900 compounds, 1.8% hits | shares compounds with MEKK3 PB1 HTS;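 active means binding response below 72% of control, or above a set upper limit, though filed actives all read lower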;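 further: 100% = DMSO only wells and 0% = binding blocked by excess unlabeled MEK5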
An asterisk follows results filed as active; i = inactive; nt = no result shown; ! = a repeat was not active; [ ] = remark or other dose. Hits are enriched below; roughly 4.1% of the tested compounds scored in any of these assays.

SMILES	MEKK2mut PB1 HTS	MEKK3 PB1 HTS	MEKK2 WT-MEK5	CHT inh	CHT allo act	SUMO Mot1 rescue	MEKK2wt confirm	MEKK2mut-MEK5	MEKK3-MEK5 inh
C/C(=N\NC(=O)C1CCCC1)c1ccc(Cl)cc1Cl	-1	102	99	i	i	3	nt	nt	nt
Clc1ccc(-c2c[n+](Cc3ccc(Cl)c(Cl)c3)c3n2CCC3)cc1	37	106	132	nt	nt	nt	nt	nt	nt
C/C(=N/NC(=O)c1sc(=S)n(C)c1C)c1ccccc1	19	104	114	i	i	-9	nt	nt	nt
CCOc1ccc(C2=C/C(=C/c3cccnc3)C(=O)O2)cc1	-2	82*[inhibitor]	84	i	i	3	37	-17	59*
COc1ccc(CNC(=O)N2CCN(c3ccccc3)CC2)cc1	-2	98	97	i	i	252	nt	nt	nt
Cc1ccc(S(=O)(=O)N2CCN(c3cccc(C)c3)CC2)cc1	3	108	109	i	i	-3	nt	nt	nt
O=C(O)CCCN=Cc1c(O)c2ccccc2oc1=O	-1	96	103	i	i	3	nt	nt	nt
COc1ccc(C[C@H]2CN3C(=NC[C@@H]3C(C)C)N2CCNC(=O)c2ccc(C)c(Br)c2)cc1	32	103	154*	i	i	-25	157	66	110
COc1ccc(NC(=O)CC2CCCC2)cc1OC	-7	94	91	i	i	-13	nt	nt	nt
CC1CN(c2ccccc2)NC1=O (stereo not drawn)	-3	101	98	i	i	-5	nt	nt	nt
Cc1ccc(OCC(=O)OCC(=O)Nc2ccc3c(c2)OCO3)cc1C	nt	nt	nt	nt	nt	1	nt	nt	nt
CCOC(=O)c1c(-c2ccc(OC)cc2)csc1/N=C/N(C)C	0	136*	105	i	i	3	99	-5	97
CC1(C)CC(=O)C(CO)=C(c2cccc3ccccc23)C1=O	nt	nt	nt	nt	nt	10	nt	nt	nt
Cc1c(CC(=O)O)c(=O)oc2c(C)c(OCc3ccccc3)ccc12	6	102	104	i	i	-8	nt	nt	nt
COc1ccccc1-n1cnnc1SC(C)C(=O)Nc1ccc(NC(C)=O)cc1 (stereo not drawn)	-5	96	56*[inhibitor]	i	i	-3	95	-5	97
Cc1ccc(S(=O)(=O)c2cc(OC(=O)c3ccco3)ccc2OC(=O)c2ccco2)cc1	-1	128*	101	i	i	9	96	-8	104
Oc1c(C=C2N=c3ccccc3=N2)sc(=S)n1C1CCCCC1	-3	114	53*![inhibitor]	i	i	4	70	-13	97
CC[N+]1=C(C)C(C)(C)c2cc(C)ccc21	-3	100	77	i	i	8	nt	nt	nt
COc1ccccc1CNC(=O)CCC(=O)N1CCOc2ccc(Cl)cc21	3	98	100	i	i	22	nt	nt	nt
Cc1ccc(NC(=O)c2ccc(COc3ccc4c(c3)CCC4)cc2)c(C)c1	6	92	100	i	i	-10	nt	nt	nt
Cc1cc(-c2ccccc2)nc(=O)[nH]1	3	130*	117	i	i	0	102	7	106
CC(C)CC(N=Cc1c(O)c2ccccc2oc1=O)C(=O)O (stereo not drawn)	-2	73*[inhibitor]	93	i	i	5	100	0	104
O=C(CCC1N=C2c3ccccc3N=C(SCc3ccc(F)cc3)N2C1=O)NCc1ccco1 (stereo not drawn)	0	101	98	i	i	320	nt	nt	nt
COC(=O)C1=C(CS(=O)(=O)c2ccccc2)NC(=O)NC1c1ccccc1 (stereo not drawn)	-6	98	98	i	i	14	nt	nt	nt
Cc1nnc(SCC(=O)NNC(=O)C(C)C)[nH]c1=O	4	134*	106	i	i	-9	107	-2	104
SMILES	MEKK2mut PB1 HTS	MEKK3 PB1 HTS	MEKK2 WT-MEK5	CHT inh	CHT allo act	SUMO Mot1 rescue	MEKK2wt confirm	MEKK2mut-MEK5	MEKK3-MEK5 inh
Cc1cccc(CN2CCN(CC(=O)NCCCN3CCN(c4ccc(F)cc4)CC3)C2=O)c1	34	111	180*	i	i	-1	146	25	108
CCOC(=O)c1c(-c2ccccc2)oc2ccc(OCC(O)CNCCN(C)C)cc12 (stereo not drawn)	31*	100	165*	i	i	11	179	50	108
CCN1CCN(c2cc(C)c3cc(NC(=O)c4ccc(C)c(C)c4)ccc3n2)CC1	22	109	160*	i	i	-14	153	24	104
O=C(CC1C(=O)NCCN1Cc1ccc(F)cc1)NC1CCCCCCC1 (stereo not drawn)	13	94	108	i	i	-11	nt	nt	nt
CC(=O)Nc1ccc(S(=O)(=O)NCCNc2ccccc2[N+](=O)[O-])cc1	0	128*	112	i	i	-23	106	-2	106
O=C(NCCc1ccccc1)C1CCC(CNS(=O)(=O)c2cccc3cccnc23)CC1 (stereo not drawn)	-4	98	99	i	i	-8	nt	nt	nt
CC1(N2CCCCC2)C(=O)c2ccccc2C1=O	0	138*	106	i	i	40	106	2	103
O=C(NC1=NCCS1)C1COc2ccccc2O1 (stereo not drawn)	-8	1.0*[inhibitor]	-1.0*[inhibitor]	i	i	77	98	1	99
O=C1Nc2ccc([N+](=O)[O-])cc2OC1CCN1CCCC1 (stereo not drawn)	5	141*	114	i	i	10	101	1	101
CCn1c(C)[n+](Cc2ccccc2)c2ccc(Cl)cc21	-46	3.0*[inhibitor]	5.0*[inhibitor]	i	i	1	100	4	103
COc1ccccc1-n1c(SCC(=O)NC2CC2)nc2ccccc2c1=O	nt	nt	nt	nt	nt	-2	nt	nt	nt

High-throughput results (PubChem)
